Assay outcomes (PubChem BioAssay)
hiPSC survival – increases survival of single human iPS cells; 360,000 compounds, 0.044% hits; AID 602274; hiPSC single-cell survival, ATPlite luminescence; 100% = ROCK inhibitor wells, 0% = DMSO; survival enhancement, % at 20 µM; in the data active means survival enhancement above about 18%;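 further: cells exposed to compounds for 16 hours before the ATP read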
CF NFkB block – cystic fibrosis NF-kB activation inhibition | AID 588850 | inhibition, % at 5 µM | KKLEB NF-kB-GFP reporter, PAF-induced, GFP fluorescence overnight | 360,000 compounds, 0.86% hits;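 active means at least 50% inhibition at 5 µM, scaled per plate between neutral and stimulator controls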;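 further: PAF is a Pseudomonas aeruginosa culture filtrate used as stimulus; plate controls were PAF-stimulated DMSO wells for no effect and unstimulated DMSO wells for full effect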
LGR2 inh – inhibitors of bursicon-induced Drosophila LGR2 receptor cAMP signaling | AID 720647 | inhibition, % at 9.99 µM | 380,000 compounds, 0.35% hits | HEK293 LGR2, CRE-luciferase, bursicon-stimulated, 4 h;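 active means drop in luminescence signal, shown as inhibition above about 50% in the replicate tests, limit read from the data, passing the limit was not always enough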;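 further: agonist challenge used bursicon conditioned medium at about half maximal strength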
HIF-2a inh – inhibitors of HIF-2a | 786-0 RCC cells HIF-2a reporter, luciferase luminescence, overnight | inhibition, % at 18.8 µM | 360,000 compounds, 0.72% hits | AID 624352;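 active means inhibition of the luminescence signal of 40% or more relative to plate controls, in a single-dose primary screen at 18.75 µM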
TWEAK-Fn14 inh – TWEAK-Fn14 signaling inhibition. TWEAK-stimulated Fn14 reporter cells, luciferase luminescence, 8 h. inhibition, % at 10 µM. 360,000 compounds, 2% hits; in the data active means inhibition above about 50%
KKLEB tox – CF airway cell cytotoxicity counter-screen; 360,000 compounds, 0.36% hits; activity change (cytotoxicity), % at 5 µM; AID 602141; KKLEB CF airway cells viability, ATPlite luminescence, overnight; stronger effect = lower value; cells stimulated with P. aeruginosa culture filtrate;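 active means corrected activity change at or below -50% at 5 µM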
* hit, by the source's call. Sampled rows, rich in hits. Any-hit rate of the full collection: about 2.3%.

COc1ccc(S(=O)(=O)N(C)C[C@H]2OCCCC[C@H](C)Oc3ccc(NC(=O)C4CCCCC4)cc3C(=O)N([C@@H](C)CO)C[C@H]2C)cc1 was read as LGR2 inh 19.
Screening Clc1ccc(-n2nnnc2Sc2ncnc3sccc23)cc1 returned hiPSC survival -3, CF NFkB block 83*, LGR2 inh 46, HIF-2a inh 93*, TWEAK-Fn14 inh 75* and KKLEB tox -10.
For CC(C)C(=O)N1CCN(c2ccc(NC(=O)c3ccc4c(c3)OCCO4)cc2Cl)CC1 the results were hiPSC survival -5, CF NFkB block 8, LGR2 inh 85*, HIF-2a inh -147, TWEAK-Fn14 inh 82* and KKLEB tox -7.
Screening CCOC(=O)C1=NNC(C(=O)c2ccc(Cl)cc2)C1c1ccc(OC)cc1 (configuration not stated) returned hiPSC survival -2, CF NFkB block -22, LGR2 inh 3, HIF-2a inh 4, TWEAK-Fn14 inh -13 and KKLEB tox 4.
`CC(C)NC(=O)NCC[C@H]1CC[C@@H](NS(=O)(=O)c2ccc(-c3ccccc3)cc2)[C@H](CO)O1` gave LGR2 inh -16.
`COc1ccccc1/C=C1\SC(=O)N(CCC(=O)NNC(=O)c2ccccc2Cl)C1=O` gave hiPSC survival 0, CF NFkB block 0, HIF-2a inh -19, TWEAK-Fn14 inh -8 and KKLEB tox -3.
For COc1ccc(CNC(=O)CNS(=O)(=O)c2ccc(Cl)cc2)cc1 the results were hiPSC survival -1, CF NFkB block -6, HIF-2a inh 10, TWEAK-Fn14 inh 82* and KKLEB tox 1.
`CCCC#Cc1cnc2c(c1)C(=O)N([C@@H](C)CO)C[C@H](C)[C@@H](CN(C)C)O2` gave LGR2 inh 8.
C[C@@H]1CN([C@H](C)CO)C(=O)c2cc(NS(C)(=O)=O)ccc2O[C@@H](C)CCCCO[C@@H]1CN(C)Cc1ccc2c(c1)OCO2 was read as LGR2 inh -3.
For CC(C)OCCCn1c(SCC(=O)N2CCc3ccccc32)nc2ccccc2c1=O the results were hiPSC survival 0, CF NFkB block 5, HIF-2a inh 13, TWEAK-Fn14 inh 91* and KKLEB tox -10.
O=C(CNC(=O)/C(=C\c1ccc(F)cc1)NC(=O)c1ccccc1)OCc1ccccc1 was read as hiPSC survival -3, CF NFkB block 12, HIF-2a inh 8, TWEAK-Fn14 inh -5 and KKLEB tox -8.
Screening COC(=O)[C@@H]1Cc2c([nH]c3ccccc23)C(C)(C)N1C(=O)CCl returned hiPSC survival -1, CF NFkB block 74*, LGR2 inh 19, HIF-2a inh 35, TWEAK-Fn14 inh 0 and KKLEB tox -62*.
`O=C(O)CCN1c2ccccc2Sc2ccccc21` gave hiPSC survival 0, CF NFkB block -7, LGR2 inh -2, HIF-2a inh 7, TWEAK-Fn14 inh 0 and KKLEB tox 8.
For COc1ccc(-[n+]2c(C)cc(/C=C3\Sc4ccccc4N3C)cc2C)cc1 the results were hiPSC survival -1, CF NFkB block -82, LGR2 inh -1, HIF-2a inh 53*, TWEAK-Fn14 inh 5 and KKLEB tox -31.
Screening O=C(Nc1ccccc1)Nc1cccc2ccccc12 returned hiPSC survival -1, CF NFkB block -13, LGR2 inh -19, HIF-2a inh -152, TWEAK-Fn14 inh -40 and KKLEB tox -3.
For c1ccc(Nc2nnc(-c3ccc4c(c3)OCO4)o2)cc1 the results were LGR2 inh 92*.
For Cn1nc(C(=O)Nc2cccc(S(N)(=O)=O)c2)c2ccccc2c1=O the results were hiPSC survival 0, CF NFkB block -26, LGR2 inh 6, HIF-2a inh -14, TWEAK-Fn14 inh 11 and KKLEB tox -5.
For COc1ccc(NC(=O)Nc2ccc3c(c2)[C@H]2C[C@H](CC(=O)NCc4ccccn4)O[C@@H](CO)[C@H]2O3)cc1 the results were LGR2 inh -7.
For C[C@H]1CCCCO[C@@H](CN(C)Cc2ccc(C(F)(F)F)cc2)[C@@H](C)CN([C@@H](C)CO)C(=O)c2cc(NS(=O)(=O)c3cn(C)cn3)ccc2O1 the results were LGR2 inh 12.
`Cc1ccc2[nH]c(C)c(/C=N/Nc3nc4ccccc4s3)c2c1` gave hiPSC survival 0, CF NFkB block -10, HIF-2a inh -69, TWEAK-Fn14 inh 60* and KKLEB tox -12.
Screening O=C(Nc1nccs1)c1cc2c(s1)CCCCC2 returned hiPSC survival -3, CF NFkB block -11, HIF-2a inh 51*, TWEAK-Fn14 inh 100* and KKLEB tox -54*.
